# Reference: paper PMC7862700, “An all-to-all approach to the identification of sequence-specific readers for epigenetic DNA modifications on cytosine”
# Legend:
# Test in all cases: DAPPL (digital affinity profiling via proximity ligation, sequencing); 10 mM Tris-HCl pH 7.5, 50 mM NaCl, 1 mM DTT, 4% glycerol, room temperature, 30 min; GST-TFs on glutathione beads, 16-mer random dsDNA library, 0.1% formaldehyde crosslink after washing; high values mean tight binding
# Settings in all cases: protein: recombinant; tags: N-terminal GST; dsDNA, one strand shown
# FLI1 = biological target: T1, FLI1 (Homo sapiens, UniProt Q01543 1-452)
# T1 sequence: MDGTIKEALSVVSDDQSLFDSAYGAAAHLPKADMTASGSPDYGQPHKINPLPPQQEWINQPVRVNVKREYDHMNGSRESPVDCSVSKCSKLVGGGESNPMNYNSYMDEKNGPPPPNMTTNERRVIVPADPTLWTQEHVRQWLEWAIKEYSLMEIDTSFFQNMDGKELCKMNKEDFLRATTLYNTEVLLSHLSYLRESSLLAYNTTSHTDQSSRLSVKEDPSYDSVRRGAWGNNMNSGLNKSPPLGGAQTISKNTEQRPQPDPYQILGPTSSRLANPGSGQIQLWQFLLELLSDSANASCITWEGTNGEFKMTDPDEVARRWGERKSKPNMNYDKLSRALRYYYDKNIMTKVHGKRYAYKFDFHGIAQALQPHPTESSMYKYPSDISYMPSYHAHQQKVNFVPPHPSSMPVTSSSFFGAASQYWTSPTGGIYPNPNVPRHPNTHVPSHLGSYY
# Summary of the method: (§1)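 Yeast served to express human transcription factors as GST fusions, which were then captured on glutathione beads and labelled with DNA barcodes. Pooled with a tag-only sample, they were incubated with 200 nmole of a 16-mer random double-stranded DNA library for 30 min at room temperature in Tris/NaCl/DTT/glycerol buffer, washed, crosslinked with 0.1% formaldehyde, ligated by proximity, amplified by PCR and sequenced. Dividing each hexamer's read frequency for a factor by its frequency for the tag-only sample gives the binding signal.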
# ELK1 = biological target: T2, ELK1 (Homo sapiens, UniProt P19419 1-428)
# T2 sequence: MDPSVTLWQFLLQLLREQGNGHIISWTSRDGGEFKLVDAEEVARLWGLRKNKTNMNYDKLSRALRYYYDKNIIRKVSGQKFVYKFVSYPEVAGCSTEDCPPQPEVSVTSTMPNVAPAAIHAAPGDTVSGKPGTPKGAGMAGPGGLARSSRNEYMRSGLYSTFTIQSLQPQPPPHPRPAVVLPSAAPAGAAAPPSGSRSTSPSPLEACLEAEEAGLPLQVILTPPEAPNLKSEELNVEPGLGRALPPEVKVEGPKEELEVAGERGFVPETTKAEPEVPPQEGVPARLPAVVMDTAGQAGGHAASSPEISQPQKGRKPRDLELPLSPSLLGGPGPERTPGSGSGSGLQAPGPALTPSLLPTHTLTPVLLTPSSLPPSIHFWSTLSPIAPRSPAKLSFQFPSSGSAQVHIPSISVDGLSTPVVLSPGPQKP
# Summary of the method: as §1
# GABPA = biological target: T3, GABPA (Homo sapiens, UniProt Q06546 1-454)
# T3 sequence: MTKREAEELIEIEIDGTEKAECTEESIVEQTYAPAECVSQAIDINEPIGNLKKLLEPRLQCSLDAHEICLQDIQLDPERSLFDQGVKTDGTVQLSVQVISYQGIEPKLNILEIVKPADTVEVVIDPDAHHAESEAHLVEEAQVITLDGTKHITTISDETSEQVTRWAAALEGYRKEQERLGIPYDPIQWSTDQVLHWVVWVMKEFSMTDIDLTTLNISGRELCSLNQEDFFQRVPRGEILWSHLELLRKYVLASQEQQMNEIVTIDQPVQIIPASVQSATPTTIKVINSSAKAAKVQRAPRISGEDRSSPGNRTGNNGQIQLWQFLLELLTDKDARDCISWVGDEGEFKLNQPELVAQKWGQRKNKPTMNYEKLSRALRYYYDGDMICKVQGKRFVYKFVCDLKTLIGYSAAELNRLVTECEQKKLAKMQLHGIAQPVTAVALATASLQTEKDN
# Summary of the method: as §1
# ERG = biological target: T4, ERG (Homo sapiens, UniProt P11308 1-479)
# T4 sequence: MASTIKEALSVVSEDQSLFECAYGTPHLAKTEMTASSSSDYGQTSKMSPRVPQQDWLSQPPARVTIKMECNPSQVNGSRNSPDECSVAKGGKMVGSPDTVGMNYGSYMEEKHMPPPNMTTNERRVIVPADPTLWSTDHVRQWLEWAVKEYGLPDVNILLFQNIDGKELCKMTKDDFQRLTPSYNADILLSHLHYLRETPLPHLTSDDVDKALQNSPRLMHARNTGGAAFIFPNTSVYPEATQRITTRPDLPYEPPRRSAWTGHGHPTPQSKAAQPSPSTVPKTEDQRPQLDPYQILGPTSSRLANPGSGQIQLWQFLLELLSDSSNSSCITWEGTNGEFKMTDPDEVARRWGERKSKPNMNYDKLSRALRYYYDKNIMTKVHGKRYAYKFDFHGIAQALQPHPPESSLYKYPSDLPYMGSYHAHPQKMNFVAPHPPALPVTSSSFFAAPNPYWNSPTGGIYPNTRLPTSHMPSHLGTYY
# Summary of the method: as §1
# ELF1 = ELF1 (Homo sapiens, UniProt P32519 1-619)
# Sequence of ELF1 (P32519 whole entry): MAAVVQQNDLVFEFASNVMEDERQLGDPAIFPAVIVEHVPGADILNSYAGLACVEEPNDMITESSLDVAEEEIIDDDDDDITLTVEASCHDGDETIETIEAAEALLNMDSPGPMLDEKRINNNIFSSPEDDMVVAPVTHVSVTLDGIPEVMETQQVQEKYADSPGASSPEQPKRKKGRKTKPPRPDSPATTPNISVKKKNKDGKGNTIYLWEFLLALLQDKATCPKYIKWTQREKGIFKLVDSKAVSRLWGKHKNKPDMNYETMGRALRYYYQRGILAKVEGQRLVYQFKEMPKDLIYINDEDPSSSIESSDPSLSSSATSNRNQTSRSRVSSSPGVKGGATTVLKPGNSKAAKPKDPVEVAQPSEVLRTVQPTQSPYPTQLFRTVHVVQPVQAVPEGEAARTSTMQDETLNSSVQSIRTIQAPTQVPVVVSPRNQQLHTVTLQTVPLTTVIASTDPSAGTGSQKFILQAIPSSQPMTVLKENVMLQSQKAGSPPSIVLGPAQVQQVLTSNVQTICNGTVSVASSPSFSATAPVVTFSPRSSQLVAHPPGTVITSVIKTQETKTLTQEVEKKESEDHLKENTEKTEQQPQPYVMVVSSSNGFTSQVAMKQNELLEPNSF
# Summary of the method: as §1
# EHF = biological target: T5, EHF (Homo sapiens, UniProt Q9NZC4 1-300)
# T5 sequence: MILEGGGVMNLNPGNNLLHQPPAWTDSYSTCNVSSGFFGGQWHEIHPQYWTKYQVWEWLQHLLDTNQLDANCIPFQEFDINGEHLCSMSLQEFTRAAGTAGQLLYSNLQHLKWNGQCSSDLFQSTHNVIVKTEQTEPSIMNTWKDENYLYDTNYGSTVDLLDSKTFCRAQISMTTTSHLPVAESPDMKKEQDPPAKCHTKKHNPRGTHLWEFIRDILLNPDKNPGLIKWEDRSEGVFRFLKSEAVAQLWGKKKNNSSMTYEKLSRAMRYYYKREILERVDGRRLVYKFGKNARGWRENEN
# Summary of the method: as §1
# SPI1 = SPI1 (Homo sapiens, UniProt P17947 1-270)
# Summary of the method: as §1
# SPIB = SPIB (Homo sapiens, UniProt Q01892 1-262)
# Sequence of SPIB (Q01892 whole entry): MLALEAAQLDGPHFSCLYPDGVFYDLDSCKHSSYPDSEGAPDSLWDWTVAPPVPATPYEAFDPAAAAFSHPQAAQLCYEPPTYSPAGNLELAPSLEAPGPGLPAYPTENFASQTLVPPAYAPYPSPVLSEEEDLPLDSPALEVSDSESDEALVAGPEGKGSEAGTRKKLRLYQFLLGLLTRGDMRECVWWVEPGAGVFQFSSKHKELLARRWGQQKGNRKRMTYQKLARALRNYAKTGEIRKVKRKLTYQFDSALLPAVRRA
# Summary of the method: as §1
# ELK3 = biological target: T6, ELK3 (Homo sapiens, UniProt P41970 1-407)
# T6 sequence: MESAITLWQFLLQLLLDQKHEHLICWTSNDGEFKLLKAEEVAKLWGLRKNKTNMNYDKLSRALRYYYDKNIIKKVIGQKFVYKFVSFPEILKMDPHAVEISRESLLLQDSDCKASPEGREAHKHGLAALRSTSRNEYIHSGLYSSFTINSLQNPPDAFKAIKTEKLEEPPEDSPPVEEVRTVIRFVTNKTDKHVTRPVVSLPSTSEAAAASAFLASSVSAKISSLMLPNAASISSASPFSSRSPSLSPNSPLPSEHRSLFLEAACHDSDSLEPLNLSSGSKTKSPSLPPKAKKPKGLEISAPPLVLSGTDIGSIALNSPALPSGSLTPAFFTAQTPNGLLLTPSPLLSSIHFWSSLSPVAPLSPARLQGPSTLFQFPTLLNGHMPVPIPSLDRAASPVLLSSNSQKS
# Summary of the method: as §1
# FEV = biological target: T7, FEV (Homo sapiens, UniProt Q99581 1-238)
# T7 sequence: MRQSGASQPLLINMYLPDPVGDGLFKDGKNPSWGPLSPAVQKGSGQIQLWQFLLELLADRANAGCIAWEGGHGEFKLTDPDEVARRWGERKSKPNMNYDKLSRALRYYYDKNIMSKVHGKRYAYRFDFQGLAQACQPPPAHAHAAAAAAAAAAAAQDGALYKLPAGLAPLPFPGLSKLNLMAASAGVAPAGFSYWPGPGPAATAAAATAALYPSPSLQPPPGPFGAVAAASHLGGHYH
# Summary of the method: as §1
# ETV5 = ETV5 (Homo sapiens, UniProt P41161 1-510)
# Sequence of ETV5 (P41161 whole entry): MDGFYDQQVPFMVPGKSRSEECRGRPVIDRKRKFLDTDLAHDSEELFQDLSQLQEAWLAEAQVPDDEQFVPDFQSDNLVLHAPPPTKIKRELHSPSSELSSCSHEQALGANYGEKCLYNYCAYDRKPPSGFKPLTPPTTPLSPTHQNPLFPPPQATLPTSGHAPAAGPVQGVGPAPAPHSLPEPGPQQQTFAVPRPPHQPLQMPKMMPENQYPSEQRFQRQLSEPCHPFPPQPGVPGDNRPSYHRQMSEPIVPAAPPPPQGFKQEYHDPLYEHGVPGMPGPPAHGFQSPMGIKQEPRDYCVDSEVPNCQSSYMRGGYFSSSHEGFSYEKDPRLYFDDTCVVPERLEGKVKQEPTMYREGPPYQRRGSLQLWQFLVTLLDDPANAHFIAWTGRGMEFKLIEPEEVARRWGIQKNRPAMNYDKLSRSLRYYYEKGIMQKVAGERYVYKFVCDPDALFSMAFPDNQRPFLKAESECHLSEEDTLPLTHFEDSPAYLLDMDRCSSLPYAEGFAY
# Summary of the method: as §1
# SPIC = biological target: T8, SPIC (Homo sapiens, UniProt Q8N5J4 1-248)
# T8 sequence: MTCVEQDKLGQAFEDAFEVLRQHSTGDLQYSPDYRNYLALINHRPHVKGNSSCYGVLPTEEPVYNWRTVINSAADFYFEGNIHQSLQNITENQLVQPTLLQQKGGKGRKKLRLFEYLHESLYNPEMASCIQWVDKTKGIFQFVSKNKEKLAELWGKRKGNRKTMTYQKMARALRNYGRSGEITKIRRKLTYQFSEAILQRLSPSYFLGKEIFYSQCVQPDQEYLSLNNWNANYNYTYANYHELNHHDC
# Summary of the method: as §1
# ELF4 = ELF4 (Homo sapiens, UniProt Q99607 1-663)
# Sequence of ELF4 (Q99607 whole entry): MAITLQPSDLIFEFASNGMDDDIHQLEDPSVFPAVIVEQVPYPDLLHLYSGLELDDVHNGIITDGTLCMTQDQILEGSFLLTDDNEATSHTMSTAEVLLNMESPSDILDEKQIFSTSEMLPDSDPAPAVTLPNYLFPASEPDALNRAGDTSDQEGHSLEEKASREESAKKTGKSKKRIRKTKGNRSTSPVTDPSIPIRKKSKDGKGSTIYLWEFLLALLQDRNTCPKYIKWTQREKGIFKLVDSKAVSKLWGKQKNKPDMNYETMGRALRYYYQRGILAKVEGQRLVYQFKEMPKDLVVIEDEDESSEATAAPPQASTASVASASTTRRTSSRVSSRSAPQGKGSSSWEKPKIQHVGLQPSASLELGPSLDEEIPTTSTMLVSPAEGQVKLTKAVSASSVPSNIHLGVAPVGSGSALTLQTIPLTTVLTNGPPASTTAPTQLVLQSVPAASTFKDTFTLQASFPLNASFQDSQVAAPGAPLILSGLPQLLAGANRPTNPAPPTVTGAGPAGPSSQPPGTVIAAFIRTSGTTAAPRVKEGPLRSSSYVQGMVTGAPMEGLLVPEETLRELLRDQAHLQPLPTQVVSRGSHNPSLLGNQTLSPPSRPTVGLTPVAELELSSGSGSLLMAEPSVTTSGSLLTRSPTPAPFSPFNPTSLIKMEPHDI
# Summary of the method: as §1
# ELK4 = biological target: T9, ELK4 (Homo sapiens, UniProt P28324-2 1-405)
# T9 sequence: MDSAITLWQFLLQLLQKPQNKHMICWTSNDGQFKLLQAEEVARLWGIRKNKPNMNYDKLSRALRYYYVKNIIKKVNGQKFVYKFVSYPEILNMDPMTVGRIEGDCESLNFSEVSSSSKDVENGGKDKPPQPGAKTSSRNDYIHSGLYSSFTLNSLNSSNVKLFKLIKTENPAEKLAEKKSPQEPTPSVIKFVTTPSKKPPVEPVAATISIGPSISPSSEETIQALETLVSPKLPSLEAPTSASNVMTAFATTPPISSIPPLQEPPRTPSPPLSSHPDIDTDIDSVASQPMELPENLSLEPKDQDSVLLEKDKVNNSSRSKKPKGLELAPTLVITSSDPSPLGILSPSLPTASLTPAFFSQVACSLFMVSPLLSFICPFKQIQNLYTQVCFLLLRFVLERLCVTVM
# Summary of the method: as §1
# ETV2 = biological target: T10, ETV2 (Homo sapiens, UniProt O00321 1-342)
# T10 sequence: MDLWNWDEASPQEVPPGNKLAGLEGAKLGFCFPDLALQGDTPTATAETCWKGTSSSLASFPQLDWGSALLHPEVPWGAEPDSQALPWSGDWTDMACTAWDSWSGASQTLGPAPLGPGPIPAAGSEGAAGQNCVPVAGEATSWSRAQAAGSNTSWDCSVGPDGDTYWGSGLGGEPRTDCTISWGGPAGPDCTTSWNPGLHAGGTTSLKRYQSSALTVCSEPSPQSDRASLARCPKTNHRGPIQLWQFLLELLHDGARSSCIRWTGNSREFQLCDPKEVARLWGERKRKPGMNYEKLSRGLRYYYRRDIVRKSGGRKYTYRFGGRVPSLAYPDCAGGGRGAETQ
# Summary of the method: as §1
# ELF3 = biological target: T11, ELF3 (Homo sapiens, UniProt P78545 1-371)
# T11 sequence: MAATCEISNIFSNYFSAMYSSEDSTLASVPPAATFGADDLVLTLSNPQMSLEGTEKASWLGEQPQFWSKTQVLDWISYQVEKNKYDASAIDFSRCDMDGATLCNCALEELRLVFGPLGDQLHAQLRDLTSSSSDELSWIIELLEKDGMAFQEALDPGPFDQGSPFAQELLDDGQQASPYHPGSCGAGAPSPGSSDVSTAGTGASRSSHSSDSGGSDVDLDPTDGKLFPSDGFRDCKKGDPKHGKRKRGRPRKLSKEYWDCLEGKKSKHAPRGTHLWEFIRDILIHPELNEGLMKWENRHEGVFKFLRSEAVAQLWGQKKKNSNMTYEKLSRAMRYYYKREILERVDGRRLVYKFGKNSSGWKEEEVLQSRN
# Summary of the method: as §1
# ETV1 = ETV1 (Homo sapiens, UniProt P50549 1-477)
# Sequence of ETV1 (P50549 whole entry): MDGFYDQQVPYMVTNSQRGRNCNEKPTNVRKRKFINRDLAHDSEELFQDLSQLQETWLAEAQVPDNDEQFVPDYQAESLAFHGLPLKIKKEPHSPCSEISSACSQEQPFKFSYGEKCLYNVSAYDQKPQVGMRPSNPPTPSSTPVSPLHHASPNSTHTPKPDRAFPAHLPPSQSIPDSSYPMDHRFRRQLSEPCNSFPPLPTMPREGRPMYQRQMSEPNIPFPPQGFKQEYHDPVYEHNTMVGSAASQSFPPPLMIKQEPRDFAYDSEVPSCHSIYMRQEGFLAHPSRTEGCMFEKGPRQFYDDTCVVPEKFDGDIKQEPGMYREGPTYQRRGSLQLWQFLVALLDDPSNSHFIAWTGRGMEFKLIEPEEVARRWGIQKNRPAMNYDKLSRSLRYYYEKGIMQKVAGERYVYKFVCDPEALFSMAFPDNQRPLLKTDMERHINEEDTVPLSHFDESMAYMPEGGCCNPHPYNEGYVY
# Summary of the method: as §1
Sequence,binding signal (FLI1),binding signal (ELK1),binding signal (GABPA),binding signal (ERG),binding signal (ELF1),binding signal (EHF),binding signal (SPI1),binding signal (SPIB),binding signal (ELK3),binding signal (FEV),binding signal (ETV5),binding signal (SPIC),binding signal (ELF4),binding signal (ELK4),binding signal (ETV2),binding signal (ELF3),binding signal (ETV1)
CGGTCT,"1.24 fold enrichment (6-mer frequency, TF over GST control)","1.15 fold enrichment (6-mer frequency, TF over GST control)","1.1 fold enrichment (6-mer frequency, TF over GST control)","1.18 fold enrichment (6-mer frequency, TF over GST control)","1.15 fold enrichment (6-mer frequency, TF over GST control)","1.15 fold enrichment (6-mer frequency, TF over GST control)","1.13 fold enrichment (6-mer frequency, TF over GST control)","1.16 fold enrichment (6-mer frequency, TF over GST control)","1.18 fold enrichment (6-mer frequency, TF over GST control)","1.3 fold enrichment (6-mer frequency, TF over GST control)","1.25 fold enrichment (6-mer frequency, TF over GST control)","1.02 fold enrichment (6-mer frequency, TF over GST control)","1.18 fold enrichment (6-mer frequency, TF over GST control)","1.12 fold enrichment (6-mer frequency, TF over GST control)","1.24 fold enrichment (6-mer frequency, TF over GST control)","1.29 fold enrichment (6-mer frequency, TF over GST control)","1.16 fold enrichment (6-mer frequency, TF over GST control)"
CACGCC,"1.12 fold enrichment (6-mer frequency, TF over GST control)","1.25 fold enrichment (6-mer frequency, TF over GST control)","1.27 fold enrichment (6-mer frequency, TF over GST control)","1.29 fold enrichment (6-mer frequency, TF over GST control)","1.26 fold enrichment (6-mer frequency, TF over GST control)","1.18 fold enrichment (6-mer frequency, TF over GST control)","1.2 fold enrichment (6-mer frequency, TF over GST control)","1.15 fold enrichment (6-mer frequency, TF over GST control)","1.22 fold enrichment (6-mer frequency, TF over GST control)","1.19 fold enrichment (6-mer frequency, TF over GST control)","1.17 fold enrichment (6-mer frequency, TF over GST control)","1.01 fold enrichment (6-mer frequency, TF over GST control)","1.25 fold enrichment (6-mer frequency, TF over GST control)","1.24 fold enrichment (6-mer frequency, TF over GST control)","1.22 fold enrichment (6-mer frequency, TF over GST control)","1.27 fold enrichment (6-mer frequency, TF over GST control)","1.19 fold enrichment (6-mer frequency, TF over GST control)"
